# Measurements from ChEMBL document CHEMBL2218924, “A broad activity screen in support of a chemogenomic map for kinase signalling research and drug discovery” (Biochem J, 2013).
# Tests used:
# [1] = molecular target: T1, Ephrin type-B receptor 1 (Homo sapiens) (UniProt P54762); conditions: at 10 µM
# T1 sequence (whole entry): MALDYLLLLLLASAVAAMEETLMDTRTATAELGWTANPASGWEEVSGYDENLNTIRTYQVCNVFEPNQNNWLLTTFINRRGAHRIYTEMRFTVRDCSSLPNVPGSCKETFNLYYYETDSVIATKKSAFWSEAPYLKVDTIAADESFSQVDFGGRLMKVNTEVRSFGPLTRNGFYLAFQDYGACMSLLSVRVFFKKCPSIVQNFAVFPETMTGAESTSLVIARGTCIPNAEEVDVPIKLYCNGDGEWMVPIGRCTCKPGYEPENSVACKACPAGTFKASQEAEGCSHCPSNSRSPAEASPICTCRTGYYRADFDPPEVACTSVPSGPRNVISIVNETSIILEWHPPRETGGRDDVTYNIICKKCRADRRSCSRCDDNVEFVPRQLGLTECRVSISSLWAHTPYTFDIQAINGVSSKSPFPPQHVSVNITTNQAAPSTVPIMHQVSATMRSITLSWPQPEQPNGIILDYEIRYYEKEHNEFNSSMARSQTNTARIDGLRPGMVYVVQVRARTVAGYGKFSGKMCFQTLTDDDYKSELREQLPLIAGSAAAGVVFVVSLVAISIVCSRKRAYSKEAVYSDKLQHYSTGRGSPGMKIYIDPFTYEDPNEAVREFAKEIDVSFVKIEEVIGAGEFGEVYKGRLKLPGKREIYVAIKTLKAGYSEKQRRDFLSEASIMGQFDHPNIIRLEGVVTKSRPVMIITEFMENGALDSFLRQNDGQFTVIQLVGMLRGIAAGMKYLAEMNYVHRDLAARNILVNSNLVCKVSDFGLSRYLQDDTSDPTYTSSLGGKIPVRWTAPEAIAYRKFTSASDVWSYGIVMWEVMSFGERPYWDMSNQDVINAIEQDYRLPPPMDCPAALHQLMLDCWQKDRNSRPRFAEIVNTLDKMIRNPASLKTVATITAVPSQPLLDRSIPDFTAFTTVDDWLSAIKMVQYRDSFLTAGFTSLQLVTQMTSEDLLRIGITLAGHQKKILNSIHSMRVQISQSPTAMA
# [2] = molecular target: T2, Ephrin type-B receptor 2 (Homo sapiens) (UniProt P29323); conditions: at 1 µM
# T2 sequence (whole entry): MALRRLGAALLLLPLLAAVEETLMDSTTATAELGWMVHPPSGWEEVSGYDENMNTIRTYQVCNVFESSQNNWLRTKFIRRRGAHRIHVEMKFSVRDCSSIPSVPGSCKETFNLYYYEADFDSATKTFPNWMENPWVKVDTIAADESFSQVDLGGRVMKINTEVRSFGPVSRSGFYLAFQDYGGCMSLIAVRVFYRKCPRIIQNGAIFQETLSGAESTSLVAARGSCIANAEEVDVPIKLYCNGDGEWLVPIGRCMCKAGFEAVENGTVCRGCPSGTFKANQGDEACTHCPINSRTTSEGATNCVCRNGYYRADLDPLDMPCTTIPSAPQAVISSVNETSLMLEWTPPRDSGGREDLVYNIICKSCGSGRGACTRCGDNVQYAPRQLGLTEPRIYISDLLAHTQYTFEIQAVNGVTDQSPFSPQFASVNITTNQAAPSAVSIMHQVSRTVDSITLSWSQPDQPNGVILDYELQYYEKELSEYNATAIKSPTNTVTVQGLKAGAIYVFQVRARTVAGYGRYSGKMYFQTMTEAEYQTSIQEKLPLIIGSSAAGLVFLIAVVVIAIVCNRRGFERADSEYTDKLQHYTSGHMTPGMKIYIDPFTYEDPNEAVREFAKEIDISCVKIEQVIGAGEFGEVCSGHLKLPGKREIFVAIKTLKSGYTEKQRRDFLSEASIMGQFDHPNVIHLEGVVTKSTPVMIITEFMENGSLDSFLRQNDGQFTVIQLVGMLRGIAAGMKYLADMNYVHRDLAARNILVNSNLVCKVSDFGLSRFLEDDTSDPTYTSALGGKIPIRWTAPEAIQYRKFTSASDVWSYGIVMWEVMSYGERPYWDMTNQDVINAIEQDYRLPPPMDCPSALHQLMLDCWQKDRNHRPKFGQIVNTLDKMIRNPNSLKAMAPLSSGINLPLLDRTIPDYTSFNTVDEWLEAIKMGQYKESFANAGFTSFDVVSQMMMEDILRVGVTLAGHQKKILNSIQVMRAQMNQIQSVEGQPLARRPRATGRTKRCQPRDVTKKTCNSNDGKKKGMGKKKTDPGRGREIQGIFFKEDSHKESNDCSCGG
# [3] = molecular target: T2, Ephrin type-B receptor 2 (Homo sapiens); conditions: at 10 µM
# [4] = molecular target: T3, Ephrin type-B receptor 3 (Homo sapiens) (UniProt P54753); conditions: at 1 µM
# T3 sequence (whole entry): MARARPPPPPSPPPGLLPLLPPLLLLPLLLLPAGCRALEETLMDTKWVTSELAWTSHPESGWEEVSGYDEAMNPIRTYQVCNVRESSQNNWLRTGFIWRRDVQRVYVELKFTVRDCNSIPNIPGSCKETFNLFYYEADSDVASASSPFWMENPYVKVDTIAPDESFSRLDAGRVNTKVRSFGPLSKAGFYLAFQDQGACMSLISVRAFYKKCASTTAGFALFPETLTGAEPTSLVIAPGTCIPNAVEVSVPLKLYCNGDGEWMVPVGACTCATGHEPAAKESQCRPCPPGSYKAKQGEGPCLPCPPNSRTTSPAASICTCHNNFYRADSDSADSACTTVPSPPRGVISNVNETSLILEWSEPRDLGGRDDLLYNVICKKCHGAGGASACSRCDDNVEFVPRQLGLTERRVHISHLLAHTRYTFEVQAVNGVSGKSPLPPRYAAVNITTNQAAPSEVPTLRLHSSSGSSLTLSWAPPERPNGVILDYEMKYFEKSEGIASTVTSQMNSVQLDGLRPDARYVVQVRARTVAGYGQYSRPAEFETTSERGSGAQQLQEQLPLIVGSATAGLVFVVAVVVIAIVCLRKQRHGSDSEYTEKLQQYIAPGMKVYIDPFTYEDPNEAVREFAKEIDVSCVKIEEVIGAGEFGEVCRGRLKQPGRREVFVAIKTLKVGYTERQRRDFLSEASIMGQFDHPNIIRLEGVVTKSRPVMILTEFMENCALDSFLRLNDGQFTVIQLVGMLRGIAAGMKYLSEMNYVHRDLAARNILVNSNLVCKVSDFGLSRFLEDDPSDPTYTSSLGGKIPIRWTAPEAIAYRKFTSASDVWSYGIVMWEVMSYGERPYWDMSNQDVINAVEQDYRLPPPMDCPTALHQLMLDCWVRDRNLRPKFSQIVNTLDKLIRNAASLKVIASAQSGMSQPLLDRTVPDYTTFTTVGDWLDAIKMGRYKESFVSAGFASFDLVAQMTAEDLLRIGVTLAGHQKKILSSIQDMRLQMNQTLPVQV
# [5] = molecular target: T3, Ephrin type-B receptor 3 (Homo sapiens); conditions: at 10 µM
# [6] = molecular target: T4, Ephrin type-B receptor 4 (Homo sapiens) (UniProt P54760); conditions: at 1 µM
# T4 sequence (whole entry): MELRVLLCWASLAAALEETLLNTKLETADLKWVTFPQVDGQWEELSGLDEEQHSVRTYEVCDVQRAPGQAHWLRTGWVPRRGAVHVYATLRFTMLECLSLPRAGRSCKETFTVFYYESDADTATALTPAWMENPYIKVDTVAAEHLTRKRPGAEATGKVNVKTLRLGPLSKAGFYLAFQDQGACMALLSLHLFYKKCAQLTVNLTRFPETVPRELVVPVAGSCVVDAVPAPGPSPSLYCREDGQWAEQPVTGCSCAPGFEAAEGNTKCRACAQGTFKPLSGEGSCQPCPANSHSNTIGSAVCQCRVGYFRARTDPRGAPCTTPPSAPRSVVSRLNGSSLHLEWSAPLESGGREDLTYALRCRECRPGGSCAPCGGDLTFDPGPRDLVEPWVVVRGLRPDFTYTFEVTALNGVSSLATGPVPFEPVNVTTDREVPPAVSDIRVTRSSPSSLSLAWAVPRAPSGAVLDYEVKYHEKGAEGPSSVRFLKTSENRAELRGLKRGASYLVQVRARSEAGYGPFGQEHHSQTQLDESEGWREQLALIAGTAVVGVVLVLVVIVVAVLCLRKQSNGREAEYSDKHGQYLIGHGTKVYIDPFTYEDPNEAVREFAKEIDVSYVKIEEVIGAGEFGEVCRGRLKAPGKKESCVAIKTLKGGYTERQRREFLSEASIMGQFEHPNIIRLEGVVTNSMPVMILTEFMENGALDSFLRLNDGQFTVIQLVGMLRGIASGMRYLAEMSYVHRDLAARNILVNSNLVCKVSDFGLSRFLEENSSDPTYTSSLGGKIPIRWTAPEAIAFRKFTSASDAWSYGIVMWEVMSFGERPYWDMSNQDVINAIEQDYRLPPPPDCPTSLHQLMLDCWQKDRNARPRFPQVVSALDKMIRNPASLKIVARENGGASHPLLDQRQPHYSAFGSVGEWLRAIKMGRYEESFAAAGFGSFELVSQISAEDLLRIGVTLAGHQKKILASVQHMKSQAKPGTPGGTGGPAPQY
# [7] = molecular target: T4, Ephrin type-B receptor 4 (Homo sapiens); conditions: at 10 µM
# [8] = molecular target: Receptor tyrosine-protein kinase erbB-4 (Homo sapiens) (UniProt Q15303); conditions: at 1 µM
# [9] = molecular target: Receptor tyrosine-protein kinase erbB-4 (Homo sapiens) (UniProt Q15303); conditions: at 10 µM
# [10] = molecular target: Focal adhesion kinase 1 (Homo sapiens) (UniProt Q05397); conditions: at 1 µM
# Focal adhesion kinase 1 (Homo sapiens), sequence (Q05397 2-1052 limits assumed): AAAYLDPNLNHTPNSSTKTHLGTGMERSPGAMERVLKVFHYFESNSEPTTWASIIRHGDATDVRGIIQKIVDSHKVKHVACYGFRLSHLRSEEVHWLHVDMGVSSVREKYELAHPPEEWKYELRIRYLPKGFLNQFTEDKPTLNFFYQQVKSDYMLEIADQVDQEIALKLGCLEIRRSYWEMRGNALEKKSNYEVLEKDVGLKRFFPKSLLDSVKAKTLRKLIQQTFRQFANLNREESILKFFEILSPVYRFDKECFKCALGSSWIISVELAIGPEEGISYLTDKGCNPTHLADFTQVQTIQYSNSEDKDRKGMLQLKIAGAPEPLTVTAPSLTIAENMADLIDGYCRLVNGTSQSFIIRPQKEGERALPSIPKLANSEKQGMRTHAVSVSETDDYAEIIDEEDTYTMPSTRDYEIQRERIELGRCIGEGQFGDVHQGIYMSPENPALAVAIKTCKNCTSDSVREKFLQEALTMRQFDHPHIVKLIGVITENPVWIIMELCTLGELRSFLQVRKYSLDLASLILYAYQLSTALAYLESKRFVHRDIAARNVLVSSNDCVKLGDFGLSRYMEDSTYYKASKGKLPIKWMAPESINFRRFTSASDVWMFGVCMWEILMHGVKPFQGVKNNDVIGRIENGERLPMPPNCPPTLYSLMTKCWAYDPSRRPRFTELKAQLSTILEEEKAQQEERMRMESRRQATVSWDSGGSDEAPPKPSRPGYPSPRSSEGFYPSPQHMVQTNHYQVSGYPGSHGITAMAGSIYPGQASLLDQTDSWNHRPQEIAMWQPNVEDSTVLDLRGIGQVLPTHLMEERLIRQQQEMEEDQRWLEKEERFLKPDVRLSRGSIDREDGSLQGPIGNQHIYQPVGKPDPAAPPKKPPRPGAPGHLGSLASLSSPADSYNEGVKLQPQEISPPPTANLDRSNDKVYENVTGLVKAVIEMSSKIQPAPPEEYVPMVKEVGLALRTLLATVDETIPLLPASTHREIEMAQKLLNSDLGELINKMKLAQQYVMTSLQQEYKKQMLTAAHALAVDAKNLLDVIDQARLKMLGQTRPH
# Receptor tyrosine-protein kinase erbB-4 (Homo sapiens), sequence (Q15303 whole entry): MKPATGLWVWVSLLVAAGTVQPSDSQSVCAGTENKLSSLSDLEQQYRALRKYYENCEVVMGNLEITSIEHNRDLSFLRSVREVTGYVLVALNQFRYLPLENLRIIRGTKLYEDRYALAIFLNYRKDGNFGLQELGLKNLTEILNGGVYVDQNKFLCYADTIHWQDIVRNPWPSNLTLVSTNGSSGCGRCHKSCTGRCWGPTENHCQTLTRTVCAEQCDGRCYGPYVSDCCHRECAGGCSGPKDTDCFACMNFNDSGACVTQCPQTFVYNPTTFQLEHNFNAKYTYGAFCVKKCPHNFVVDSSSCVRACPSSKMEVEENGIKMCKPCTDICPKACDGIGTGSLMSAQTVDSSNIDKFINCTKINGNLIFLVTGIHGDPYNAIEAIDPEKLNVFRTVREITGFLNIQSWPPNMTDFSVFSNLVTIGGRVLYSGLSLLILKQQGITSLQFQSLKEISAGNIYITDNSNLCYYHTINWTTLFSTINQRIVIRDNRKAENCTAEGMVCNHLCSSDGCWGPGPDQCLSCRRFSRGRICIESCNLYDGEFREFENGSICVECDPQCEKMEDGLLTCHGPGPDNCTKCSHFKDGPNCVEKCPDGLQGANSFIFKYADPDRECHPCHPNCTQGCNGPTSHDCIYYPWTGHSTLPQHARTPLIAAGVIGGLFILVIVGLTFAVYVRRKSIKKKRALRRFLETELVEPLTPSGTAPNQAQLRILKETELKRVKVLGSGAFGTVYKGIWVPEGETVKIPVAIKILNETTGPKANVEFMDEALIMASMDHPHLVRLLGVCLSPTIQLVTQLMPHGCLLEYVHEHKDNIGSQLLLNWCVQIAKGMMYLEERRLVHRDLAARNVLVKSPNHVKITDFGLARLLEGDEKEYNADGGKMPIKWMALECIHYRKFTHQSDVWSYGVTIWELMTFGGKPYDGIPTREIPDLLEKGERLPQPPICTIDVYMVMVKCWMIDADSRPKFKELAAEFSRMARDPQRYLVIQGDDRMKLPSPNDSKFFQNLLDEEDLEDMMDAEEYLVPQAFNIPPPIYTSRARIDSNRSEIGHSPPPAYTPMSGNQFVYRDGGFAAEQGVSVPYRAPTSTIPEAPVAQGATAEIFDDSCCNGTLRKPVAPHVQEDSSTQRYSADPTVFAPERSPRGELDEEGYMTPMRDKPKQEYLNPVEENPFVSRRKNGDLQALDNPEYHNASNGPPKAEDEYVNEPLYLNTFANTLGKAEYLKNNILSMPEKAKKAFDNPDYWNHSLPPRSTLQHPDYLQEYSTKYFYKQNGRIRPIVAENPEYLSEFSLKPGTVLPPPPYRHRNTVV
compound,measurement,setting,value
COc1ccc(OC)c2c(=S)c3ccccc3[nH]c12,residual activity,[1],83%
same,residual activity,[2],114%
same,residual activity,[3],118%
same,residual activity,[4],114% (inactive)
same,residual activity,[5],101%
same,residual activity,[6],97%
same,residual activity,[7],102%
same,residual activity,[8],80%
same,residual activity,[9],77%
same,residual activity,[10],91%
